High-throughput results: PubChem BioAssay, National Center for Advancing Translational Sciences (NCATS)
Sampled rows, rich in hits. Any-hit rate of the full collection: about 2.4%.
Prx2 Sm inh – Schistosoma mansoni Prx2 inhibition. S. mansoni Prx2 activity coupled to TGR/GSH (TGR is thioredoxin glutathione reductase), NADPH fluorescence loss, qHTS. Potency, µM. 65,000 tested, 0.07% active
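Prx2 inhibition was measured as reduced NADPH consumption when electrons flowed from NADPH through TGR and glutathione to Prx2 and H2O2. Plates were read kinetically over 8 min; enzyme reagents were held at 4 deg C during dispensing.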
AmpC nodet inh – inhibitors of E. coli AmpC beta-lactamase without detergent; P00811; AmpC nitrocefin hydrolysis, absorbance 480 nm, no detergent; Potency, µM (series often up to 28.7 µM), without a hit: at the highest dose activity change, negative = inhibition; 71,000 tested, 1.8% active; also: % of control where 0% means no effect
Target sequence (P00811 whole entry, looked up): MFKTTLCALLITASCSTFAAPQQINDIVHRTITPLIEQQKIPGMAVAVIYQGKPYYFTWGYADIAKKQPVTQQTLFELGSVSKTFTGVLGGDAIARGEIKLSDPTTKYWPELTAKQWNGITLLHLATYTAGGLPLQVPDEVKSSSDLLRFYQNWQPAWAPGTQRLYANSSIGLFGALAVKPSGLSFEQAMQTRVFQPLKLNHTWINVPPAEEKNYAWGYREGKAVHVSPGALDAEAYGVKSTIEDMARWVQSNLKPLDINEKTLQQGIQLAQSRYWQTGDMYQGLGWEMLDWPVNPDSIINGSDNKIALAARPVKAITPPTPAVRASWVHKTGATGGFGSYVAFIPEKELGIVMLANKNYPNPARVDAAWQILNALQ
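Enzyme, pH 7.0 phosphate. Compound titrations were pre-incubated with AmpC for 15 min at room temperature before nitrocefin (stock 800 uM) addition; product formation was recorded at 480 nm every 20 s for 4 min.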
AmpC det inh – AmpC beta-lactamase inhibition, detergent assay | P00811 | purified AmpC, nitrocefin hydrolysis with detergent | Potency, µM (titrated, usually from 28.7 µM), for inactives: top-dose activity change, negative = inhibition | 71,000 tested, 0.09% active | AID 584; active = well fitted curve in the direction sought with a large enough effect; inconclusive = small, poorly fitted or top-dose-only effect; also: % is scaled to controls: 0 for no effect and ±100 for the full control effect
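E. coli AmpC (5.3 nM) in 20 mM phosphate pH 7.0 with 0.01% Triton X-100, preincubated 15 min RT with compound; nitrocefin (2 uL of 800 uM stock) hydrolysis followed by 480 nm absorbance every 20 s over 4 min.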
Anthrax LT inh – blocks cellular internalization of anthrax lethal toxin. 70,000 tested, 0.67% active. Potency, µM (series often up to 40 µM), inactives show top-dose activity change, negative = inhibition, most hits filed as inhibitors. Cells, anthrax lethal toxin internalization, FRET ratio (460/530); also: % is scaled to controls: 0 for no effect and ±100 for the full control effect; nearly all actives have a fitted effect of over 50% in size
Numbers without * were called inactive; ? = inconclusive; nt = not tested or not shown; [ ] = another dose, or the depositor's remark. Unless noted, calls follow the shape of the full dose curve. Potency is read from the fitted curve at half-maximal effect.

SMILES | Prx2 Sm inh | AmpC nodet inh | AmpC det inh | Anthrax LT inh
CCCCNC(=O)CS(=O)Cc1nc(-c2ccc(C)cc2)oc1C (stereo not given) | >57 | 4µM*[single pt active] | 12% | -2%
CCOC(=O)c1c(-c2ccccc2)c(C(C)=O)c(=O)n(C)c1C | >57 | 4µM*[single pt active] | 8% | 3%
Nc1ccc(S(=O)(=O)O)cc1 | nt | -1% | 9% | -8%
COc1ccc2cc3cc(C(=O)Nc4ccc5c(c4)OCCO5)oc3nc2c1 | >57 | 48% | 0% | 1µM*
CCN1CCN(Cc2ccc(NC(=O)Nc3ccccc3Cl)cc2)CC1 | >57 | 4µM*[single pt active] | 15% | -18%
O=C1c2ccccc2C(Nc2ccc(Cl)cn2)N1c1ccccn1 (stereo not given) | >57 | 4µM*[single pt active] | 15% | -22%
Oc1c(CN2CCc3ccccc3C2)cc(Cl)c2cccnc12 | >57 | 2.5µM*[single pt active] | 15% | ?
Cc1ccccc1C1CC(c2ccc(Br)cc2)Nc2nc(N)nn21 (stereo not given) | >57 | 97% | 12% | -15%
COc1ccc(CCNc2oc(COc3ccccc3Cl)nc2C#N)cc1OC | >57 | 51% | 13% | 16µM*
Cc1ccsc1-c1nc(CSCC(=O)N2CCN(c3ccccc3)CC2)c(C)o1 | >57 | 127% | 10% | 16µM*
CN1CCN(C(=O)c2cc3c(s2)-c2ccccc2S(=O)(=O)C3)CC1 | >57 | 4µM*[single pt active] | 11% | -3%
COc1ccc(NC(=O)c2cc(-c3cc(C)ccc3O)n[nH]2)cc1Cl | >57 | -12% | -3% | ?
CN1CCN(c2nc(-c3ccccc3C(F)(F)F)nc3ccccc23)CC1 | >57 | 56% | 10% | ?
COc1ccc2[nH]cc(CCNC(=O)C3CCCNC3=O)c2c1 (stereo not given) | >57 | 2.5µM*[single pt active] | 10% | -2%
CC(C)C(O)(C(C)C)C(C)C | >57 | 2%[5.75 µM] | -2%[5.75 µM] | -6%[8 µM]
NC(=O)c1cccc2c1C(=O)N(C1CCCCC1)C2 | >57 | 4µM*[single pt active] | 13% | -7%
O=C(Nc1ccc(S(=O)(=O)N2CCc3ccccc32)cc1)c1ccco1 | >57 | -25% | 12% | -5%
O=C(Nc1ccc(Nc2ccccc2)cc1)c1ccc(Br)o1 | >57 | -11% | 1% | 13µM*
CCSc1ccc2c(c1)N(CCCN1CCN(C)CC1)c1ccccc1S2 | >57 | 57%[12.8 µM] | -3%[12.8 µM] | 15%[3.58 µM]
Cc1ccc(N2C(=O)c3ccccc3C2Nc2cccnc2)nc1 (stereo not given) | >57 | 4µM*[single pt active] | 11% | -7%
CO[C@@H](C)[C@](O)(C(=O)OC1=CCN2CC[C@H](O)[C@H]12)C(C)C | >57 | -3% | -3% | -16%
O=c1c(-c2ccc(F)cc2)nc2cnc(Nc3ccccc3)nc2n1C1CC1 | >57 | -2% | 2% | ?
CCCCNC(=O)c1ccc(CS(=O)(=O)c2ccc(OC)cc2)o1 | >57 | 4µM*[single pt active] | 11% | -6%
CN1CCN(S(=O)(=O)c2ccc(NC(=O)Nc3cccc(Cl)c3)cc2)CC1 | >57 | 13% | -3% | 13µM*
C=C(C)[C@H]1Cc2c(ccc3c2O[C@H]2COc4cc(OC)c(OC)cc4[C@@H]2C3=O)O1 | >57 | 115% | -3% | ?
SMILES | Prx2 Sm inh | AmpC nodet inh | AmpC det inh | Anthrax LT inh
O=C(Cn1ncc2c(=O)oc3ccccc3c21)NCCN1CCN(c2ccccc2F)CC1 | >57 | 4µM*[single pt active] | 12% | 0%
CCOC(=O)c1c(NC(=O)CSc2nnc(-c3ccccc3)n2CC)sc(C(C)=O)c1C | nt | 60% | -2% | -10%
Cc1ccc2c(c1)NC(=O)C(CC(=O)NCCCN1CCN(C3CCCCC3)CC1)O2 (stereo not given) | >57 | 8% | 8% | -6%
Cc1cc(NC(=O)c2cc(-c3ccco3)on2)nn1Cc1ccc(Cl)cc1 | >57 | 16µM* | -3% | -24%
O=C(NCc1ccc2c(c1)OCO2)Oc1ccccc1 | >57 | 4µM*[single pt active] | 13% | -8%
CC(C)CC(C(=O)Nc1ccc2c(c1)OCCO2)N1C(=O)c2ccccc2C1=O (stereo not given) | >57 | 22% | 2% | -14%
Cc1ccc(-c2nc(CS(=O)CC(=O)NCCN(CC(C)C)CC(C)C)c(C)o2)cc1 (stereo not given) | >57 | 92% | -3% | -10%
O=C(Nc1nnc(C2CC2)s1)c1cccc(S(=O)(=O)N2CCc3ccccc32)c1 | >57 | 10µM* | -2% | 1%
CCC1CCCCN1S(=O)(=O)c1ccc(C(=O)Nc2nnc(-c3cccs3)o2)cc1 (stereo not given) | >57 | 13µM* | -8% | ?
COCC(=O)N1CCC2(CC1)CCN(C(=O)Nc1cccc(C#N)c1)CC2 | >57 | 0% | 2% | 8%
O=c1cnc2cnc(Oc3ccccc3)nc2n1C1CC1 | >57 | 16% | -1% | 11%
